Hits are enriched below; roughly 4.9% of the tested compounds scored in any of these assays.
SKKanGAS inh – SKKanGAS growth inhibition; S. pyogenes SKKanGAS, kanamycin growth, BacTiter-Glo, 6 h; inhibition, % at 7.5 µM; actives 1.3% (n = 300,000); AID 1662;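 active = mean replicate score, as percent of positive control median, at least 50; inconclusive = mean below 50 but one replicate at or above 50; inactive = mean and every replicate below 50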;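 note: strain carries kanamycin resistance gene driven by streptokinase promoter and grows in 40 µg/ml kanamycin; loss of luminescence reflects streptokinase promoter inhibition or plain growth inhibition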
tim23-1 inh – tim23-1 yeast growth inhibition; actives 1.3% (n = 330,000); inhibition, % at 20 µM; AID 463212; S. cerevisiae tim23-1 growth, BacTiter-Glo luminescence, 24 h;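 active = growth inhibition of the mutant yeast at or above 50%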;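 note: temperature-sensitive mutant grown at 25 °C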
NALP3 yeast inh – NALP3 inhibition in yeast; Yeast reconstituted NLRP3/ASC/caspase-1, beta-gal luminescence, 24 h; inhibition, % at 10 µM; actives 0.39% (n = 330,000); AID 2825;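 active = inhibition of 50% or more; inactive = inhibition below 50%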
NALP1 yeast inh – NALP1 inhibition; S. cerevisiae NALP1/ASC/caspase-1 growth, X-gal OD620, 72 h; actives 0.61% (n = 280,000); inhibition, % at 10 µM; in the data active = inhibition mostly above about 24%, no sharp cut-off; inactive = mostly below about 32%
TIM10 inh – growth inhibitors of TIM10 yeast strain; S. cerevisiae TIM10 strain growth, BacTiter-Glo luminescence, 24 h; inhibition, % at 10 µM; actives 1.4% (n = 330,000); AID 463195;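 active = inhibition of 40% or more at the single tested concentration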;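 note: wild-type TIM10 isogenic control strain grown at permissive 25 °C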
tim10-1 inh – growth inhibitors of tim10-1 mutant yeast; inhibition, % at 20 µM; actives 2.2% (n = 330,000); S. cerevisiae tim10-1 ts strain growth, BacTiter-Glo, 24 h;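 active = inhibition of at least 40%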;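 note: mutant grown at 25 °C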
tim10-1 conf – tim10-1 yeast growth inhibition, confirmed | shares compounds with tim10-1 inh | S. cerevisiae tim10-1 ts strain growth, BacTiter-Glo, 24 h | inhibition, % at 20 µM | actives 56% (n = 7,400) | AID 463213;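 active = inhibition of yeast growth at or above a set limit in either of two repeat tests at 20 µM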;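 note: tim10-1 mutant grown at permissive 25 °C to find synthetic lethal compounds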
tim10 confirm – confirmation of TIM10 yeast growth inhibitors; AID 463215; S. cerevisiae tim10 strain growth, BacTiter-Glo luminescence, 24 h; inhibition, % at 10 µM; shares compounds with TIM10 inh; actives 63% (n = 4,600);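 active = inhibition of yeast growth at or above a set limit in either of two replicates at 10 µM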; note: this counterscreen used the strain with wild-type TIM10
tim23-1 conf – confirmation of tim23-1 mutant yeast growth inhibitors | actives 83% (n = 4,400) | shares compounds with tim23-1 inh | inhibition, % at 20 µM | AID 463218 | S. cerevisiae tim23-1 growth, BacTiter-Glo luminescence, 24 h;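 active = inhibition above about 39% in either of two replicate wells at 20 µM, limit read from the data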;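 note: temperature-sensitive tim23-1 mutant grown at 25 °C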
Of the large screens only hits and unclear results are named; the others gave an inactive call (follow-up assays come after a bar, where shown).

CCOc1cnn(-c2cc(Oc3ccc(C)cc3)ncn2)c(=O)c1Cl	none
COc1ccc(/C=N/n2c(N)nc3ccccc32)cc1OC	none (no result: SKKanGAS inh)
COC(=O)c1ccc(/C=C(\C#N)C(=O)NC(C)c2ccccc2)cc1 (configuration not stated)	tim23-1 inh 66, TIM10 inh 61, tim10-1 inh 64 | tim10-1 conf 62 | tim10 confirm 57 | tim23-1 conf 58
C=CCn1c(SCC(=O)N(C(C)CC)C2CCS(=O)(=O)C2)nc2ccccc2c1=O (configuration not stated)	none (no result: SKKanGAS inh, NALP1 yeast inh)
CN(C)c1ccc(C(=O)/C=C/c2cccnc2)cc1	none
Cc1cc(OCc2cc(C(=O)N3CCN(CC4CC4)CC3)no2)cc(C)c1Cl	none
Cc1onc(-c2ccccc2Cl)c1C(=O)N1CCN(c2ccc(F)cc2)CC1	none
Cn1c(N2CCOCC2)c(/C=N/O)c2ccccc21	none
O=C(O)CN1C(=O)/C(=C\c2cccc(OCc3ccc(Cl)cc3Cl)c2)SC1=S	none
Oc1ccc(CN2CCN(Cc3ccccc3)CC2)c2cccnc12	none (no result: NALP1 yeast inh)
CC(=O)O/N=C(/c1nonc1N)N1CCN(c2ccc([N+](=O)[O-])cc2Cl)CC1	tim23-1 inh 63, TIM10 inh 75, tim10-1 inh 62 | tim10-1 conf 67 | tim10 confirm 85 | tim23-1 conf 75
CCC(=O)NC(c1cc(Cl)c2cccnc2c1O)C1CC1 (configuration not stated)	tim23-1 inh 58, tim10-1 inh 40 (no result: SKKanGAS inh, NALP1 yeast inh) | tim10-1 conf inactive | tim23-1 conf 58
S=C1NCCc2ccc(Cl)cc2C1c1ccccc1Cl (configuration not stated)	tim23-1 inh 59, TIM10 inh 47, tim10-1 inh 44 | tim10-1 conf inactive | tim10 confirm inactive | tim23-1 conf inactive
Cc1sc(NC(=O)CCl)c(C(=O)c2ccccc2)c1C	tim23-1 inh 52, TIM10 inh 46, tim10-1 inh 43 | tim10-1 conf 39 | tim10 confirm inactive | tim23-1 conf 38
N#C/C(=C\c1ccccn1)c1nc2ccccc2s1	tim23-1 inh 65, TIM10 inh 78, tim10-1 inh 83 | tim10-1 conf 87 | tim10 confirm 82 | tim23-1 conf inactive
COc1ccc(/C=N/NC(=O)C(=O)NCc2cccnc2)cc1	none
CCOC(=O)c1cccnc1SCC(=O)NCc1ccccc1	none
Cc1cccc(C(=O)O/N=C2/CC3CCC2(C)C3(C)C)c1 (configuration not stated)	tim23-1 inh 59, TIM10 inh 65, tim10-1 inh 50 | tim10-1 conf 65 | tim10 confirm 70 | tim23-1 conf 66
C=CCn1c(=O)/c(=C/c2ccc(Cl)cc2)s/c1=C(/C#N)c1nnc2n1CCCCC2	tim23-1 inh 63, TIM10 inh 49, tim10-1 inh 57 | tim10-1 conf 33 | tim10 confirm 44 | tim23-1 conf 58
Cc1ccc(-c2cn(-c3ccccc3)c(=S)[nH]2)cc1C	tim23-1 inh 52, TIM10 inh 48, tim10-1 inh 47 | tim10-1 conf inactive | tim10 confirm 42 | tim23-1 conf 49
O=C(NNC(=S)Nc1ccccc1)c1ccco1	none
O=C(Oc1cccc2c(O)cccc12)c1ccccc1	SKKanGAS inh inconclusive, tim23-1 inh 79, tim10-1 inh 47 | tim10-1 conf inactive | tim23-1 conf 50
Cc1ccccc1C(=O)N1CCC(C(=O)N(C)CC(=O)Nc2cccc(F)c2)CC1	none
O=C1C(c2ccccc2)=[N+]([O-])c2ccccc21	tim23-1 inh 61, TIM10 inh 55, tim10-1 inh 58 (no result: NALP1 yeast inh) | tim10-1 conf 47 | tim10 confirm 53 | tim23-1 conf inactive
CC1(C)Cc2ccccc2-c2nc3n(c(=O)c21)CCCS3	tim23-1 inh 51, tim10-1 inh 42 | tim10-1 conf 33 | tim23-1 conf 60
O=C(Oc1ccc(Br)cc1C(=O)/C=C/c1ccccc1F)c1ccco1	tim23-1 inh 60, TIM10 inh 70, tim10-1 inh 41 (no result: NALP1 yeast inh) | tim10-1 conf 40 | tim10 confirm 62 | tim23-1 conf 43
CC[C@@H]1CCCCc2ccccc2[C@@H](C(=O)C[C@@H](O)CC(C)=O)OC1=O	none (no result: SKKanGAS inh, NALP1 yeast inh)
CCN(CC)CCNCc1cc(Cl)c(OCC(=O)Nc2ccccc2)c(OC)c1	none
CCOC(=O)c1c(C)[nH]c(C(=O)NCc2ccco2)c1C	none
Clc1ccc(CSc2nccn2Cc2ccccc2)cc1	SKKanGAS inh inconclusive, tim23-1 inh 51, TIM10 inh 60, tim10-1 inh 48 | tim10-1 conf 44 | tim10 confirm 44 | tim23-1 conf 54
FC(F)(F)c1cccc(-n2cc(-c3ccccc3)[nH]c2=S)c1	tim23-1 inh 56, tim10-1 inh 48 | tim10-1 conf 35 | tim23-1 conf 50
Cc1cc(OCc2cc(C(=O)N3CCC(Oc4cccnc4)CC3)no2)cc(C)c1Cl	tim23-1 inh 51, TIM10 inh 41, tim10-1 inh 61 | tim10-1 conf 38 | tim10 confirm 47 | tim23-1 conf 55
OC(c1ccc(F)cc1)C(CN1CCOCC1)c1ccccc1 (configuration not stated)	none
O=C(NCC1COc2ccccc2O1)c1ccc(F)c(S(=O)(=O)N2CCOCC2)c1 (configuration not stated)	none (no result: SKKanGAS inh, NALP1 yeast inh)
CC(=O)c1ccccc1NC(=O)COC(=O)CCC1CCCC1	none (no result: SKKanGAS inh, NALP1 yeast inh)
Cc1nn(C(C)C(=O)NCCN2CCCCCC2)c(=O)c2nn(-c3ccccc3)c(C)c12 (configuration not stated)	none
O=C(Nc1ccc(F)cc1)c1ccc2c(=O)n3c(nc2c1)CCCCC3	none
CC(c1ccccc1)N1C(=O)/C(=C/c2ccncc2)SC1=S (configuration not stated)	tim23-1 inh 73, TIM10 inh 62, tim10-1 inh 66 | tim10-1 conf 61 | tim10 confirm 73 | tim23-1 conf inactive
COc1ccc(CCNC(=O)c2c(O)c3cccc4c3n(c2=O)CC4)cc1OC	tim23-1 inh 53, TIM10 inh 57, tim10-1 inh 43 | tim10-1 conf inactive | tim10 confirm 30 | tim23-1 conf 45
CCN(CC)C(=S)SSC(=S)N(CC)CC	tim23-1 inh 64, NALP1 yeast inh 102, TIM10 inh 50, tim10-1 inh 88 | tim10-1 conf 99 | tim10 confirm 100 | tim23-1 conf 99
CCC(=O)NC(c1ccc(Cl)cc1Cl)c1ccc2cccnc2c1O (configuration not stated)	SKKanGAS inh 64, tim23-1 inh 61, tim10-1 inh 48 | tim10-1 conf inactive | tim23-1 conf 52

Bioassay records (PubChem BioAssay)
